From article PMC12136788
In all, about 24,000 sequences were measured (“enrichment r”: median about 0.99, highest 2% from about 3.7 on). The list comes from a sample in which the highest values are over-represented; it also holds similar and randomly drawn sequences.

T1: UNK ZnF1-3 (human, UniProt Q9C0B0 31-174)
T1 sequence: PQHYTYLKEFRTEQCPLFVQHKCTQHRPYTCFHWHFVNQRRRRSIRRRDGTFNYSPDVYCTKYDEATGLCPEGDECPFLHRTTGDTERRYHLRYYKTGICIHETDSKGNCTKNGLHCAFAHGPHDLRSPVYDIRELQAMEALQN

B1: chr2:192256868:192256869:+_ENSG00000128641_ENST00000304164|hu_hu|FALSE|FALSE (ssRNA)
RNA: GGGAGUUCUACAGUCCGACGAUCUGGGUUUCGGAUGAAUAUCUUUGAUCUACCAAAGGAGUAUUCUUCCACGGGAAUUUCUAAUUCAUUAAAUAGGACCUCCACACCAGACCUGGCUGGUCCUUUCCAAUGAGGCCAUGUUUGCAACAGAGGAUUGAGCAUCA
B2: 113942580_113943501_80_5pUTR_ENSG00000119927_ENST00000348367|human|control|control (ssRNA)
RNA: GGGAGUUCUACAGUCCGACGAUCAUAAAACUUCAGGACUCAGCUAUCAGUUUCGGGUGCAGAAUGUCCAUACAACAGGGGAGCCGCUGCUGCCCUAGCAGCUCCAGCUUCGGCUGCUGCAGAAGCCCGCACUUCCAGUCCCGGCAACAGAGGAUUGAGCAUCA
B3: chr7:65419240:65419241:+_ENSG00000196715_ENST00000360768|hu_mus|motif|central (ssRNA)
RNA: GGGAGUUCUACAGUCCGACGAUCGCUGGCCAUCAGUCUUCCUUAGGCUGCAGCUGUCGCUUCCAGGCCUCAUUCAAAUAAACGGGUCGUUUGUAAUUGAUGAUGAGGAGGAGGAAGUUCAGCACAUAUGUGGUGACGCAGAUGCAACAGAGGAUUGAGCAUCA
B4: chr11:107358869:107358870:+_ENSMUSG00000020720_ENSMUST00000021063|mus_hu|FALSE|FALSE (ssRNA)
RNA: GGGAGUUCUACAGUCCGACGAUCCUCUGGAAGUUGAUAAUUCCUGCUAAUCUGUCUACUUUAGCAAAGAUGGUCUUGUUAACUACUAGAUUUGAGAGAAAGGCUUCGGACUCAUCAACAGAUAGAUCCAGAAGCUGUGCCAUCCAACAGAGGAUUGAGCAUCA
B5: chr3:55808730:55808731:-_ENSMUSG00000027799_ENSMUST00000029374|mus_mus|FALSE|FALSE (ssRNA)
RNA: GGGAGUUCUACAGUCCGACGAUCUGACGUCGUAUGAAUUCUGAAGUCUUUCUCUUCCAUUAUGCUUGAUGUGCACGUUAACUCUACACUCGCAGUCAUGUGAGCAAGCAACCCAAGAUCAUCACUGACACCAAGAUGUACUUGCAACAGAGGAUUGAGCAUCA
B6: 75313438_75313660_4053_CDS_ENSMUSG00000020850_ENSMUST00000102510|mouse|control|control (ssRNA)
RNA: GGGAGUUCUACAGUCCGACGAUCCUUGGACCACCUGAGGUCAGACUGGGGGAUAAGCACAUGGCCCAUCGAGAGCAUGCCAAGCCCACCCAGCUCCUUAGGGGUGUAGAAUACAACAGGCGGGAACCGGCUAGGCAUCUUGGACAACAGAGGAUUGAGCAUCA
B7: chr4:95690885:95690886:+_ENSMUSG00000028572_ENSMUST00000156910|mus_mus|mus_mus_mus_hu_False|78_98 (ssRNA)
RNA: GGGAGUUCUACAGUCCGACGAUCUUUAGAAAAUGUUAAUGUUAAAUCUAAAAUAUUGUAAUUUUAAUAUUUUAUUUUACCAGAAGUCACAGGCAAGCAGACACUACAAGAAUAUAUGAAAAUGAAACUCAACAAUAUAACUGUCAACAGAGGAUUGAGCAUCA
B8: chr19:15271055:15271056:-_ENSG00000074181_ENST00000263388|hu_hu|FALSE|FALSE (ssRNA)
RNA: GGGAGUUCUACAGUCCGACGAUCCAUAUAUAUAUUUUGUAAAAAAUAAUAAUAAUAAGUUUGUUUAAAUGAAUUUGUUUCUAUACAAAAUGUAAAAAAAAAAAGAAAAAUAAAAAUAAUAAUAAUUCAUUCAUGUCAGAGUGUCAACAGAGGAUUGAGCAUCA
B9: chr4:125586161:125586162:-_ENSG00000151458_ENST00000504087|hu_mus|FALSE|FALSE (ssRNA)
RNA: GGGAGUUCUACAGUCCGACGAUCCACGACGUCCUAAACAGUUGAUUUACAAAAUUUAAAUAUUUGAAUUUCAAAAAUAGCCAUUUAUUAUUAUUUUUUUAUUUGUGGGACCGUUUCUUAUCUUUGUAAUAGAGAAGUCAUUGUCAACAGAGGAUUGAGCAUCA
B10: 207631549_207631669_399_CDS_ENSG00000118246_ENST00000403094|human|control|control (ssRNA)
RNA: GGGAGUUCUACAGUCCGACGAUCAAAAAUGAAUGCAUCCUGAAAGAGAUAUCUAAUGAUAUCAGUUGAUUGCAUUCUGUUAUGAAAGUUAUUUAAAAUGUUCCAGUUUGAAUGAACUAUUUUUGGUUUGCAAAGUCCCAAACACAACAGAGGAUUGAGCAUCA
B11: chr6:117881578:117881579:-_ENSG00000047932_ENST00000052569|hu_mus|FALSE|FALSE (ssRNA)
RNA: GGGAGUUCUACAGUCCGACGAUCCUUUAAUGUAGAAUAUGUCAUUUUUAUUUACAGGCUAAUUAAGAAUAUGAAACUCAACUAGAUAUAAUACAAUUAUCAUAAAUCCCCUUAUAUGUAAAUUAAUAUAUUUUUUGUUUUAAACAACAGAGGAUUGAGCAUCA
B12: chr19:53454881:53454882:-_ENSMUSG00000025024_ENSMUST00000025997|mus_mus|motif|central (ssRNA)
RNA: GGGAGUUCUACAGUCCGACGAUCGUUUCAUUCUACCAAAGCCAAACAAUGACAACAAUGUAUCUUCCUUACUCAGCAUCGGAGCAAUCAGUUACCUUUAGAAAAAUACAAGGAUAAAAAGGAGAGUGUAAAGUAAAGCCCUGCCAACAGAGGAUUGAGCAUCA
B13: chr19:46159329:46159330:+_ENSMUSG00000015176_ENSMUST00000165017|mus_hu|FALSE|FALSE (ssRNA)
RNA: GGGAGUUCUACAGUCCGACGAUCGGUCAAGUUGUCAAAAAAUGUCUUUCAACAGUAGAAAAGUUUGCUUUCAAAUUAAAAAACAAAGCACGUAUUGCAAACAUCGUGUAAUGAUAAAAUUACAGAAAAAAAUAUAUUCAGAAUCAACAGAGGAUUGAGCAUCA
B14: chr10:123500321:123500322:-_ENSG00000107669_ENST00000369043|hu_hu|motif|central (ssRNA)
RNA: GGGAGUUCUACAGUCCGACGAUCACGUUAAGAAACUACACACAACAAAUAUUUGCAAAAUGAAUGAAAAAUAGGAUAAAGCGGUUUAAAAGUCAACAUAGUAAUAUUUAUCUAAAUAAUUUUAAUCAAAUGUACAACAUAUUUCAACAGAGGAUUGAGCAUCA

biological target: T1, UNK ZnF1-3; assay: nsRBNS (natural sequence RNA bind-n-seq); RBNS binding buffer (assumed for nsRBNS): 25 mM Tris pH 7.5, 150 mM KCl, 3 mM MgCl2, 0.01% Triton X-100, 500 ug/ml BSA, 20 U/ml SUPERase-In, 4 C; UNK is unkempt and MSI1 is Musashi-1; names of the RNAs are library labels; protein concentration not given here; high values mean tight binding

Binder	binding signal
B1	0.529 enrichment R
B2	1.22 enrichment R
B3	1.01 enrichment R
B4	3.65 enrichment R
B5	0.64 enrichment R
B6	0.919 enrichment R
B7	3.29 enrichment R
B8	9.9 enrichment R
B9	3.35 enrichment R
B10	0.397 enrichment R
B11	4.33 enrichment R
B12	1.52 enrichment R
B13	6.25 enrichment R
B14	6.73 enrichment R
